Bioassay records (PubChem BioAssay)
Hits are enriched below; roughly 2.4% of the tested compounds scored in any of these assays.
D2 antag: antagonists of human D2 dopamine receptor; P14416; HEK293 TREx D2 cells, calcium flux, dopamine EC80; inhibition, % at 10 µM; actives 2% (n = 340,000); AID 485344; in the data active = inhibition above about 30%; inactive = below that, where a call was filed; note: 0% is about no effect
Target sequence (P14416 whole entry, looked up): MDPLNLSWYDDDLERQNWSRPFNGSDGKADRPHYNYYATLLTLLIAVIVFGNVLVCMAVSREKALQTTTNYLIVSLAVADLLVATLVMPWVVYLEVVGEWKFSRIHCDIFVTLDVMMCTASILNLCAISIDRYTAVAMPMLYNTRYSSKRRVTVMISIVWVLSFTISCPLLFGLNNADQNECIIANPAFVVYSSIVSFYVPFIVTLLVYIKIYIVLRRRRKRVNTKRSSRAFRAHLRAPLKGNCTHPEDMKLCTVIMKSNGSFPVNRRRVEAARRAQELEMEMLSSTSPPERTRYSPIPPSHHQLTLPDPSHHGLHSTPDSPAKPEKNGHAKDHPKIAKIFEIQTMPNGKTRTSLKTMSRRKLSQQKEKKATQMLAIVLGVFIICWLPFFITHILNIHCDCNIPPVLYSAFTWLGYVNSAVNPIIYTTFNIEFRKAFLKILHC
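Calcium mobilization kinetics were recorded at 1 s intervals in tetracycline-induced HEK293 T-REx D2 cells, first for 180 s after compound addition and then 180 s after EC80 dopamine.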
D2 ag-1: activates the human D2 dopamine receptor | P14416 | HEK293 T-REx D2 cells, calcium flux agonist mode | activation, % at 2 µM | actives 0.53% (n = 340,000) | AID 485358;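 active = activation over 3 SD above normal in the single-dose calcium agonist read, cut at about 30% in these data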; note: 0% is about no effect
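Tetracycline-induced HEK293 T-REx cells with force-coupled D2 receptor, plated overnight at 30 C, loaded with no-wash calcium dye. After a 10 s baseline, compound was pin-added and calcium flux read kinetically for 180 s; calcium rises flagged agonists.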
D2 PAM-1: positive allosteric modulators of human D2 dopamine receptor; potentiation, % (concentration not given with the values); actives 0.23% (n = 360,000); DiscoveRx D2 beta-arrestin cells, luminescence, 90 min; 100% = 57 uM dopamine signal; in the data active = potentiation above about 50%; inconclusive = mostly about 30% to 49%
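D2 cells co-treated with compound plus 50 nM dopamine (EC20) for 90 min at 37 deg C to detect potentiation. Beta-arrestin recruitment was read as enzyme-fragment luminescence after 1 h at ambient temperature. Full response was set by 57 uM dopamine.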
D2 PAM-2: positive allosteric modulators of human D2 dopamine receptor; P14416; HEK293 T-REx D2, calcium flux, EC20 dopamine potentiation; potentiation, % at 10 µM; actives 0.34% (n = 340,000);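 active = potentiation over 3 SD above the plate norm, cut at about 30% in these data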; note: 0% is about no effect
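Potentiation of an EC20 dopamine calcium response is measured in a force-coupled, tetracycline-inducible Hek293 Trex D2 line. Compound-only kinetic reads over 180 s flag agonists before dopamine addition.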
D2 ag-2: agonists of human D2 dopamine receptor (beta-arrestin); AID 624465; activation, % (concentration not given with the values); DiscoveRx PathHunter D2 beta-arrestin, luminescence, 90 min; 100% = 57 uM dopamine signal; actives 0.084% (n = 360,000); P14416; in the data active = activation above about 40%; inconclusive = between about 15% and that limit
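DiscoveRx PathHunter D2 beta-arrestin cells (2,100/well) attached overnight, then compound-stimulated 90 min at 37 C in HBSS/10 mM HEPES/0.1% Tween-20 buffer; beta-galactosidase complementation read by luminescence after 1 h at ambient temperature. Dopamine 57 uM final (EC100) as control.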
Active calls of the source: *; ? = inconclusive; / = no result shown.

SMILES | D2 antag | D2 ag-1 | D2 PAM-1 | D2 PAM-2 | D2 ag-2
COc1cccc(-n2c(=O)c3sccc3n(CC(=O)NC3CCCC3)c2=O)c1 | -14 | -1 | -8 | 17 | -8
COc1ccc(OCc2cccc(C(=O)O)c2)cc1 | 35* | 1 | -9 | 3 | -1
CC1CCN(CC(=O)NC2CCCCC2)CC1 | 16 | 34* | -3 | -13 | 1
COc1cccc(-c2nc(-c3ccccc3)c(-c3ccccc3)[nH]2)c1OCC(=O)O | -6 | 1 | 65* | -4 | 5
Cc1ccccc1NC(=O)c1c(C)oc2ccc(O)c(CN3CCCC(C)C3)c12 (centres undefined) | / | -1 | / | -5 | /
COc1ccc(OC)c(-c2nc(C(=O)NC3CCN(Cc4ccccc4)CC3)cc3c2[nH]c2ccccc23)c1 | 81* | 0 | -97 | -24 | -4
Cc1csc(SCC(=O)Nc2ccccc2C)n1 | 7 | 0 | -23 | 17 | -4
COc1ccccc1N1CCN(S(=O)(=O)c2ccc3c(c2)CC(C)N3C(C)=O)CC1 (centres undefined) | 33* | 0 | -8 | -14 | -1
O=C(N/N=C/c1cccc2ccccc12)c1cccnc1 | 37* | 0 | -18 | 0 | -3
Cc1cccc(NS(=O)(=O)c2ccccc2)n1 | 31* | 0 | -2 | 7 | -2
CCCCNC(=O)CCC(=O)Nc1ccc2nc(N3CCN(C)CC3)cc(C)c2c1 | -8 | 0 | -10 | 7 | -5
O=S(=O)(c1ccc(F)cc1)N1CCC(N2CCCCCC2)CC1 | 42* | 14 | -13 | -8 | -2
CCN(CC)CCOC(=O)c1ccc(NC(=O)CCCN2C(=O)/C(=C\c3cccs3)SC2=S)cc1 | 68* | 1 | -56 | -27 | -4
Cc1cc(CN2CCN(c3ccccc3F)CC2)cs1 | / | / | / | -28 | /
Cc1ccc(C(=O)O)cc1NC(=O)c1cccs1 | 44* | 0 | 10 | 5 | 1
O=C(CCn1c(=O)c2sccc2n(Cc2cccc(F)c2)c1=O)NCc1ccc2c(c1)OCO2 | / | 0 | / | -1 | /
Cc1cc(NC(=O)c2cc(-c3ccccc3Cl)nc3ccccc23)no1 | -11 | -1 | -10 | 32* | -3
CCOC(=O)c1c(NC(=O)CSc2cn(CCNC(=O)c3ccccc3OC)c3ccccc23)sc2c1CCC2 | / | -1 | / | 8 | /
Cc1ccc(C)c(S(=O)(=O)c2nnn3c2nc(N2CCCCC2)c2sccc23)c1 | / | -1 | / | 4 | /
Nc1nonc1-c1nc2ccccc2n1CC(=O)N1CCN(c2ccc(F)cc2)CC1 | -30 | 1 | -11 | 50* | 1
Clc1ccccc1Cn1nnc2c(N3CCCC3)ncnc21 | 7 | 0 | 7 | 5 | 1
Cc1cc(NC(=O)c2cccs2)ncc1NC(=O)c1cccc(F)c1 | -17 | 0 | -2 | 3 | -3
COc1ccc(N2CCN(C(=O)c3ccccc3)CC2)c([N+](=O)[O-])c1 | 6 | -1 | -2 | -5 | -6
COc1ccc2nc(Nc3sc4c(c3C(N)=O)CCCC4)sc2c1 | 14 | 2 | 55* | -7 | ?
COc1ccccc1N1CCN(CCN(C(=O)C2CCCCC2)c2ccccn2)CC1 | 70* | 0 | -37 | -19 | -3
SMILES | D2 antag | D2 ag-1 | D2 PAM-1 | D2 PAM-2 | D2 ag-2
CC(C)OCc1cc(CN2CCN(c3cccc(C(F)(F)F)c3)CC2)c(O)c2ncccc12 | / | -1 | / | 8 | /
CC(C)c1ccc(N2C(=O)/C(=C/N(C)C)SC2=S)cc1 | 12 | 30* | -23 | -3 | -5
O=C(Cn1c(-c2ccco2)nc2ccccc21)N1CCCCC1 | 46* | 1 | -12 | 8 | -3
CCN(CC)CCNCc1ccc(-c2ccc(Cl)cc2)o1 | 33* | 0 | -30 | -24 | 1
COc1ccc2ccccc2c1/C=N/NC(=O)c1nnn(-c2nonc2N)c1C(C)C | 35* | 1 | -29 | -6 | 0
Cc1cc(C)cc(-n2ccnc2SCC(=O)Nc2ccc(C)c(Cl)c2)c1 | / | 1 | / | -21 | /
COc1ccc(OC)c(NC(=O)C(CCSC)NS(=O)(=O)c2cccs2)c1 (centres undefined) | 32* | 0 | -5 | -2 | 1
Cc1cc(-c2ccc(C)c(S(=O)(=O)Nc3cccc(C#N)c3)c2)on1 | / | 0 | / | 1 | /
CCCCC(Sc1nc2cc3c(cc2c(=O)n1CCCC(=O)NCc1ccc(OC)cc1)OCO3)C(=O)OCC (centres undefined) | / | 1 | / | 9 | /
COc1ccc(NC(=O)CCc2c(C)nc3c(c2C)c(=O)n(C)c(=O)n3C)c(OC)c1 | / | 0 | / | -4 | /
O=C1C=C(c2cccc3c2sc2ccccc23)C[C@@H](c2ccc(Cl)cc2)C1 | 11 | -1 | -4 | 33* | -3
Cc1cc(C(=O)N/N=C/c2cn[nH]c2-c2ccccc2)cs1 | 30* | 0 | -19 | -21 | -3
Cc1cccc2sc(NC(=O)C3CCCN(S(=O)(=O)c4cccc5nonc45)C3)nc12 (centres undefined) | -9 | -2 | -11 | 39* | 3
Clc1cccc(-c2ccc(CNCCCN3CCOCC3)o2)c1 | 92* | -1 | -20 | -21 | -3
Fc1ccc(Nc2nc3ccccc3s2)cc1 | 33* | 1 | -36 | -5 | 3
COc1cc(Cl)c(NC(=O)c2cc(S(=O)(=O)N3CCOCC3)cn2C)c(OC)c1 | / | 0 | / | 3 | /
CC(=O)Nc1ccc(N2CCCC2)cc1 | -14 | 0 | -10 | -15 | 1
COc1ccc2c(c1)[nH]c1c(=O)n(Cc3ccccn3)cnc12 | 15 | -1 | 4 | 13 | 0
COc1ccc(-n2c(-c3ccc(Cl)cc3)cc3c2CC(C)(C)CC3=O)c(OC)c1 | / | 1 | / | 0 | /
O=C(Nc1cc(-c2ccccc2)cs1)c1ccco1 | 31* | -1 | 2 | 1 | -1
COc1cccc(NC(=O)C2CCN(S(=O)(=O)c3ccc4c(c3)CC(C)N4C(C)=O)CC2)c1 (centres undefined) | 17 | -1 | -26 | -7 | -1
CC(C)c1ccc(NC(c2nnc(-c3ccccc3)o2)c2ccc(F)cc2Cl)cc1 (centres undefined) | / | 0 | / | -10 | /
OC(COc1ccc(F)cc1)CN1CCN(c2ccccc2F)CC1 (centres undefined) | 87* | -1 | -21 | 1 | -7
CSc1ccc(/C=C/C(=O)OCC(=O)c2ccc[nH]2)cc1 | 50* | 1 | -6 | 13 | -4
O=C1c2cccc3c(N4CCCCC4)ccc(c23)C(=O)N1c1cccc(O)c1 | 16 | 57* | 3 | -7 | 0
CCCN1C(=O)/C(=C/c2ccc(C)s2)NC1=S | 31* | 0 | -2 | -10 | -2
COc1cccc(N2CCN(C(=O)c3ccc(CS(=O)c4cccc(Cl)c4)o3)CC2)c1 (centres undefined) | / | / | / | 2 | /
